# Source: PubChem
# Hits are enriched below; roughly 18% of the tested compounds scored in any of these assays.
# CtBP-E1A inh: qHTS Assay for Inhibitors of the CtBP/E1A Interaction; 340,000 compounds, 0.49% hits; activity change, % (no concentration beside the values); AlphaScreen GST-E1A/His-CtBP binding, 1536-well; stronger effect = lower value; CtBP / adenovirus E1A interaction (AlphaScreen); in the data active = activity change below about -65%; inconclusive = mostly about -30% to -63%
#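 Protein mix (5X: 125 nM each GST-E1A, His-CtBP) was incubated with pinned compound 2 h at 37 deg C in dark, in 50 mM Tris pH 8.0 buffer with 300 mM NaCl. Glutathione donor and nickel acceptor beads followed; AlphaScreen signal read after 1 h.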
# TDP1 block: qHTS Assay for Inhibitors of Tyrosyl-DNA Phosphodiesterase (TDP1) | recombinant TDP1, AlphaScreen DNA substrate cleavage | Potency, µM (series often up to 130 µM), for inactives: at the highest dose activity change, negative = inhibition, hits mostly inhibitors | Tyrosyl-DNA phosphodiesterase 1 (Homo sapiens), Q9NUW8 | 350,000 compounds, 0.28% hits; also: potency is read from the fitted curve at half-maximal effect; nearly all actives have a fitted effect of over 40% in size
# Target sequence (Q9NUW8 whole entry, looked up): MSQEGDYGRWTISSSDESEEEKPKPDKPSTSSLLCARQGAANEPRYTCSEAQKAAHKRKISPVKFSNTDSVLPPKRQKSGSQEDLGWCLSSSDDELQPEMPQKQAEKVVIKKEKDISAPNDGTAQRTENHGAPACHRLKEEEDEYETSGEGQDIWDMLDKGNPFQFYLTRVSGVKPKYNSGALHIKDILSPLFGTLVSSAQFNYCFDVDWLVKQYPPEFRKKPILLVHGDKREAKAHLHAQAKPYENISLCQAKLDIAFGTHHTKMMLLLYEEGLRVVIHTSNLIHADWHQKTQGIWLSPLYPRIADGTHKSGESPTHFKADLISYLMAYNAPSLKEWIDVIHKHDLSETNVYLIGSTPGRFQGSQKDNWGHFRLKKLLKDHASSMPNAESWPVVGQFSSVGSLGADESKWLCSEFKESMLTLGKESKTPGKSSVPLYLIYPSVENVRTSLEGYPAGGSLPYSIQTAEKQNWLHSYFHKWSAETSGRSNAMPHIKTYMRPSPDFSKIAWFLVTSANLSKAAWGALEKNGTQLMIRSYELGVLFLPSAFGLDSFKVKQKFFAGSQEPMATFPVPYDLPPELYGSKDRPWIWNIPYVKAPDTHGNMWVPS
#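 Enzyme-compound mixtures sat 15 min at room temperature, followed by a 5 min reaction with 15 nM final substrate and 10 min with AlphaScreen beads. Recombinant human Tdp1 was used at 1 nM final.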
# IL-1B inflam inh: qHTS for Inhibitors of Inflammasome Signaling: IL-1-beta AlphaLISA Primary Screen; THP-1 LPS/ATP IL-1B secretion, AlphaLISA, 16 h; stronger effect = lower value; activity change, % at 57.5 µM; 360,000 compounds, 4.7% hits; AID 743279, 2014; in the data active = activity change below about -50%; inconclusive = mostly about -30% to -49%
#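 Secreted IL-1B measured by AlphaLISA bead assay after 16 h compound exposure of THP-1 cells; compounds (final up to 57.5 uM) added 1 h before LPS (250 ng/mL) and ATP (1.25 mM) stimulation; lower signal means less secretion.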
# TDP1 cell CPT: qHTS for Inhibitors of human tyrosyl-DNA phosphodiesterase 1 (TDP1): qHTS in cells in presence of CPT; 420,000 compounds, 12% hits; chicken DT40 Tdp1-/-;hTDP1 cells + 20 nM CPT, ATP luminescence, 48 h; Potency, µM (doses to about 46.2 µM), without a hit: at the highest dose activity change, negative = growth inhibition, actives largely listed as inhibitors; also: potency is read from the fitted curve at half-maximal effect; nearly all actives have a fitted effect of over 55% in size
#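 Cell growth measured by CellTiter-Glo luminescence after a minimum 48 h, 37 C compound exposure with 20 nM CPT in Tdp1-knockout DT40 cells stably expressing hTDP1, seeded 400/well; qHTS titration format.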
# TDP1 cell noCPT: qHTS for Inhibitors of human tyrosyl-DNA phosphodiesterase 1 (TDP1): qHTS in cells in absence of CPT; DT40 Tdp1-/- hTDP1 cells, no CPT, ATP luminescence, 48 h; 420,000 compounds, 15% hits; Potency, µM (highest dose often 46.2 µM), inactives show at the highest dose activity change, negative = growth inhibition, usual class: inhibitors; AID 686978, 2013; also: potency is read from the fitted curve at half-maximal effect; nearly all actives have a fitted effect of over 55% in size
#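 Compound effects on proliferation are scored in DT40 Tdp1-/-;hTDP1 cells in the absence of CPT. ATP levels (CellTiter-Glo luminescence) are recorded after a ≥48 hr, 37 °C incubation.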
# Six1-Eya2 inh: qHTS Assay for Inhibitors of the Six1/Eya2 Interaction; Homeobox protein SIX1 (Homo sapiens) + Protein phosphatase EYA2 (Homo sapiens), …; AlphaScreen GST-Six1/His-Eya2 binding, biochemical; stronger effect = lower value; activity change, % (concentration not given with the values); 360,000 compounds, 0.56% hits; in the data active = activity change below about -65%; inconclusive = mostly about -30% to -63%
#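 Compounds are tested against tagged Six1 and Eya2 proteins bridged by glutathione donor and nickel acceptor beads; after a one-hour incubation at 37 °C without light, AlphaScreen emission is recorded.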
# Numbers without * were called inactive; i = inactive; u = inconclusive; x = no result given; ! = repeats disagree; [ ] = dose if it differs, or a comment. Unless noted, calls follow the shape of the dose curve; as a rule, active = well fitted curve in the direction sought with a large enough effect; inconclusive = small, poorly fitted or top-dose-only effect, or another doubt; inactive = no such curve, though single readings can be large; an effect the other way counts as inactive or inconclusive. % is scaled to controls: 0 for no effect and ±100 for the full control effect.
SMILES,CtBP-E1A inh,TDP1 block,IL-1B inflam inh,TDP1 cell CPT,TDP1 cell noCPT,Six1-Eya2 inh
C/C(=C1/SC(N2CCOCC2)=NC1=O)c1ccc(Cl)cc1,-17,1%,33,-6%,-22%,-1
O=C(NC(=S)N1CCN(c2ccc([N+](=O)[O-])cc2Cl)CC1)c1ccco1,-1,9%,11,21µM*,16µM*,2
Cc1ccnc(NS(=O)(=O)c2ccc(NC(=O)c3ccc(C)c(C)c3)cc2)n1,x,1%[12.3 µM],x,-3%,-7%,x
CCOC(=O)/C(C#N)=C1/C=C(C)NC(c2ccccc2O)=N1,-15,8%,-64*,15µM*,21µM*,-22
Cc1ccc(-c2cc(C(=O)Nc3ccccc3C(N)=O)c3ccccc3n2)o1,-8,x,-22,15µM*,10µM*,-11
COc1ccc(Nc2nc(-c3cccs3)cs2)cc1,-10,6%,4,21µM*,23µM*,-7
COc1cc(C23CCCN(CCC(C(C)(C)C)C2)C32OCCO2)cc(OC)c1OC (centres undefined),-24,x,-2,u,23µM*,-28
Cc1nc2cc(NC(=O)NCc3ccc4c(c3)OCO4)ccc2o1,3,0%,-9,-5%,-11%,1
CCC(=O)C1=C(c2ccc(F)cc2)N(C(=O)CC)n2c(nnc2-c2ccc(OC)cc2)S1,x,0%,x,4.1µM*,2.9µM*,x
C=CCOc1ccc(C2C(C#N)=C(N)N(Nc3ccccc3)C3=C2C(=O)CCC3)cc1OC (centres undefined),-3,3%,14,u,16µM*,1
C=C[C@@H]1c2ccccc2N(S(=O)(=O)c2ccc(C)cc2)[C@H](c2ccc(OC(C)=O)cc2)C1(C#N)C#N,-5,0%,-16,16µM*,16µM*,-3
CCOC(=O)N1CCN(c2cc(NCCC(=O)O)c3c4c(onc24)-c2ccccc2C3=O)CC1,-70*,12%,-64*,u,u,-69*
CCNC(=S)NNC(=O)c1cc(-c2cc(C)ccc2C)nc2ccccc12,-6,10%,5,15µM*,15µM*,4
CC(C)C[C@@H](CN1CCC[C@@H]1CN1C(=S)NC[C@@H]1Cc1ccc(O)cc1)N1C[C@H](Cc2ccc(O)cc2)N(CCc2ccccc2)C1=S,-28,x,-59*,u,21µM*,0
COc1ccc(S(=O)(=O)NCc2cccs2)cc1,-4,22µM*,-11,-18%,-5%,-6
CCCCN(CCCC)C(=O)C1CC=CCC1C(=O)O (centres undefined),22,0%,20,9%,-16%,4
O=C(NCCNc1ccc(Cl)cc1[N+](=O)[O-])c1ccccc1F,x,3%,-7,-18%,21µM*,0
CC(=O)Oc1ccc(/C=C2/SC(=S)N(Cc3ccccc3)C2=O)cc1,-3,x,-11,-7%,-16%,0
CCN(CC)CCCNC(=O)CSc1nc(-c2cccs2)cc(C(F)(F)F)n1,-1,3%,-6,4%,1%,0
COc1cccc(CN2CCOc3ccc(C(O)c4cccnc4)cc3C2)c1 (centres undefined),x,x,x,-1%[9.04 µM],-1%,x
CCC1=Nc2cc(C(=O)NCCc3ccc(OC)c(OC)c3)ccc2Sc2ccccc21,x,8%,x,16µM*,23µM*,x
Nc1ncnc2n[nH]c(Nc3ccc(F)cc3)c12,x,11%,x,x,x,x
COc1ccc(-c2ccc(/C=N/NC(=O)Cc3nnc(N)s3)o2)cc1Cl,x,8%,-16,u,18µM*,-23
COc1nc(N)nc2nc[nH]c12,3,x,-77*,2%,4%,4
N/C(=N\OC(=O)c1ccoc1)c1ccc(Br)cc1,14,0%,22,-8%,9%,11
SMILES,CtBP-E1A inh,TDP1 block,IL-1B inflam inh,TDP1 cell CPT,TDP1 cell noCPT,Six1-Eya2 inh
CCc1ccc(S(=O)(=O)c2nnn3c2nc(N2CCC(C(N)=O)CC2)c2cc(Cl)ccc23)cc1,x,9%,x,u,23µM*,x
Cc1ccc(-n2[nH]c(C)c(C=Nc3ccc(S(=O)(=O)Nc4nccs4)cc3)c2=O)cc1,x,7%,x,x,x,x
Cc1ccc(NS(=O)(=O)c2cccc(C(=O)N/N=C/c3c(C)nn(-c4ccccc4)c3N3CCCC3)c2)c(C)c1,-9,5%,-18,u,u,-12
CC1(c2ccc(Cl)cc2)CC(C)(C)N(C(=O)c2ccccc2)c2ccccc21 (centres undefined),x,-1%,x,u,u,x
CCOc1ccc(NC(=O)NC2CCCCCCC2)cc1,1,1%,-23,-20%,-1%,2
Cc1c(C(=O)NCc2cccc(C(F)(F)F)c2)sc(=O)n1Cc1ccccc1F,4,x,-3,u,26µM*,1
CCn1c(SCC(=O)Nc2nc3ccc(C)cc3s2)nc2c(c1=O)SC(C)C2 (centres undefined),-7,-2%,-83*,16µM*,10µM*,-26
CS(=O)(=O)NCCc1csc2nc(-c3ccccc3)nn12,x,8%,x,-4%,1%,x
CC1CCCN(C(=O)CCNS(=O)(=O)c2ccc(Br)cc2)C1 (centres undefined),0,x,-13,-24%,-22%,8
NC(=O)/C=C/C(=O)Nc1ccc(Cl)cc1,3,2%,-78*,3.3µM*,8.2µM*,10
CC(C)NC(=O)c1cnc2sc(N3CCCCCC3)nn2c1=O,x,1%,x,-4%,-20%,x
CCOc1ccccc1N(C)C(=O)CCS(=O)(=O)c1ccc2c(c1)NC(=O)C(C)S2 (centres undefined),3,5%,6,u,21µM*,-1
Cn1nc(C(C)(C)C)cc1C(=O)O,x,1%,3,0%,0%,5
COc1ccc(OC)c(NC(=O)c2c(NCc3cccs3)sc3c2CCCC3)c1,x,7%,x,u,u,x
Cc1ccccc1OCCNC(=O)/C=C/c1ccc([N+](=O)[O-])cc1,-11,0%,-70*,1%,u,-11
COc1ccc(CC(=O)NC(=S)Nc2ccc(S(=O)(=O)NC(C)(C)C)cc2)cc1,-1,7%,10,u,-11%,-2
Cc1ccc(S(=O)(=O)n2ccc3c(OCCOCCNCc4ccc(F)cc4)cccc32)cc1,4,x,-88*,u,18µM*,-4
